This test in a line: binders of probe aHhip on microarray, primary screen, stem cell growth factor project, biochemical, small-molecule microarray, fluorescence 635/667 (AID 1087).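 Note: score merges spot fluorescence at 667nm with spot signal to noise ratio.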 The note with it: higher = more signal.
Turning to `CN1C(=O)C2C=CC(C(O)c3cc(C(F)(F)F)cc(C(F)(F)F)c3)N(N3CCCCC3)C2C1=O` (stereo unspecified), the composite z-score was -0.335.
For the molecule `CC(C)[C@@H](CO)NC(=O)[C@H]1[C@@H](c2ccccc2)N(c2ccccc2)O[C@@H]1C`, the composite z-score was -0.0237.
In the case of `COc1cc2c(cc1O)C(C1CC1)N(Cc1cc3c(cc1Br)OCO3)CC2` (stereo unspecified) it was -0.394; in that of `C=CCNC(=O)[C@H]1[C@@H]2C(=O)O[C@@H](c3ccccc3)[C@@H](c3ccccc3)N2[C@@H](c2ccccc2OCCO)[C@]12C(=O)Nc1ccc(C#CC3=CCCCC3)cc12`, 0.0695.
The molecule `O=C1C2C=CC(C(O)c3ccc(F)cc3)N(Nc3ccccc3F)C2C(=O)N1c1ccccc1` (stereo unspecified) gave a composite z-score of 0.21.
With `COc1cc(OC)c(C(O)C2C=CC3C(=O)NC(=O)C3N2Nc2ccc(Cl)cc2Cl)cc1Br` (stereo unspecified), the composite z-score is -0.199.
Turning to `COc1cc2c(cc1O)C=[N+](Cc1cccc(OC(F)(F)F)c1)CC2`, the composite z-score is -0.374.
In the case of `COc1ccc([Si](C)(C)[C@H]2[C@H](CC(=O)N3Cc4ccccc4C[C@H]3CO)O[C@@]3(C(=O)N(Cc4ccc(N5CCC5=O)cc4)c4ccccc43)[C@@H]2C)cc1` it was 0.115; in that of `Cc1ccc(S[C@]2(C(=O)NCCN3CCOCC3)CC(=O)N(Cc3ccccc3)[C@@H]2c2ccc(CO)cc2I)cc1`, -0.0645; in that of `COCCOC(=O)N1C(=O)[C@@]2(c3cc(C#Cc4ccc(OC)cc4)ccc31)[C@H](C(N)=O)[C@H]1C(=O)O[C@H](c3ccccc3)[C@H](c3ccccc3)N1[C@@H]2c1ccccc1OCCO`, 0.0431.
Consider `[N-]=[N+]=NCc1ccccc1C[C@]1(C(=O)NCC(O)CO)N=C(c2ccc(OCCCO)cc2)O[C@H]1c1ccccc1` (stereo partly specified), for which the composite z-score was determined as 0.158.
`C#CCN(Cc1ccccc1Br)C(/C=C/c1ccccc1)CO` (stereo unspecified) registered a composite z-score of -0.236.
With `C#CCN(CC=C(C)C)[C@H](CO)c1ccccc1` the figure was -0.199.
Molecule `COc1ccc([Si](C)(C)[C@H]2[C@H](CCO)O[C@@]3(C(=O)N(Cc4ccc(N5C(=O)COc6ccccc65)cc4)c4ccccc43)[C@@H]2C)cc1` showed a composite z-score of 0.0129.
In the case of `CO[C@H]1O[C@H](CO)[C@@H](OC(=O)Nc2ccc(Br)cc2)[C@H](OC(=O)c2cc3ccccc3[nH]2)[C@H]1OC(=O)c1cc2ccccc2[nH]1` it was -0.0253.
`CN1C(=O)C2C=CC(C(O)c3ccccc3)N(Nc3ccccc3)C2C1=O` (stereo unspecified) yielded a composite z-score of -0.301.
With `COC(=O)[C@@]1(Cc2ccc(F)cc2)[C@H]2c3cc(C(=O)N4CCCC4)n(Cc4ccc(C)o4)c3C[C@H]2CN1C(=O)c1ccccc1`, the composite z-score worked out at 0.2.
Turning to `CCCCC(=C=CC[C@@H](O)c1ccccc1OCCO)CCO`, the composite z-score is -0.236.
`CC(=O)N1Cc2ccccc2C[C@@]2(COC(c3ccc(OCCCO)cc3)=N2)C1=O` had a composite z-score of -0.21.
Molecule `C[C@]1(C(=O)NC2CC2)c2ccccc2C(=O)N(Cc2cc(C(F)(F)F)cc(C(F)(F)F)c2)[C@H]1c1ccc(CO)cc1` came in with a composite z-score of -0.0994.
Regarding `CCCC[C@@H]1C[C@H]1[C@@H](NC(=O)c1ccco1)c1ccc(C(=O)OC)cc1`, the composite z-score is 0.379.
Molecule `C[C@@]1([C@@H](NC(=O)c2ccccc2)c2ccc(-c3ccccc3)cc2)C[C@H]1C1CCCCC1` had a composite z-score of 0.122.
On to `COCCOC(=O)N1C(=O)[C@@]2(c3cc(C#CC4=CCCCC4)ccc31)[C@H](c1ccc(O)cc1)N1[C@H](c3ccccc3)[C@H](c3ccccc3)OC(=O)[C@H]1[C@@H]2C(N)=O`, for which the composite z-score stood at 0.154.
In the case of `O=C1C2C=CC(C(O)C(c3ccccc3)c3ccccc3)N(n3cnnc3)C2C(=O)N1Cc1ccccc1` (stereo unspecified) it was 0.446; in that of `CN(C)CCCC[C@@H]1NC(=O)[C@H]2C[C@@H](C(=O)NCCCCCNC(=O)CS)[C@@H](c3cccc(OCCO)c3)N2C1=O`, -0.305.
In turn, `O=C(O)[C@@]1(CCS(=O)(=O)c2ccccc2)COC(c2ccc(OCCCO)cc2)=N1` had a composite z-score of 0.35.
In the case of `[N-]=[N+]=NCc1ccccc1[C@@H]1OC(c2ccc(OCCCO)cc2)=N[C@]1(Cc1ccccc1N=[N+]=[N-])C(=O)N1CCOCC1` it was -0.0994.
In the case of `CC(C)N1C(=O)[C@@]2(Cc3ccccc31)c1ccccc1C(=O)N(C1CCCCC1)[C@H]2c1ccc(CO)cc1`, the composite z-score is -0.296.
`CCOC(=O)[C@H]1C/C=C/C[C@H](C(=O)OCC)C(=O)O[C@H]2[C@@H](OC)O[C@H](CO)[C@@H](OC(=O)Nc3ccc(C#N)cc3)[C@@H]2OC1=O` gave a composite z-score of -0.119.
As for `COc1ccc(C(O)C2C=CC3C(=O)N(c4ccccc4)C(=O)C3N2Nc2ccccc2F)cc1OCc1ccccc1` (stereo unspecified), the composite z-score was determined as 0.0274.
`CN(C)C(=O)[C@]1(Cc2ccccc2CN=[N+]=[N-])N=C(c2ccc(OCCCO)cc2)O[C@@H]1c1ccccc1CN=[N+]=[N-]` had a composite z-score of -0.318.

Values taken from PubChem BioAssay.
